Source: the supplement of paper PMC10646978
± gives the standard deviation.

How the values were obtained:
Conditions in all cases: modulator concentration 10 µM
[1] = system: RAW-Dual (murine macrophage reporter line); test: NF-kB reporter (SEAP) activity fold change vs agonist alone; higher = enhanced NF-kB activity
Outline: (§1)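 Compound reached 10 μM final in each well by pin transfer, onto RAW-Dual murine macrophage reporter cells seeded at 50 000 per well in 384-well plates. After 1 hour at 37 °C, the cells were stimulated overnight with a PRR agonist. SEAP in the supernatant was read with QUANTI-Blue at 620 nm absorbance for NF-κB, and Lucia luciferase was read with QUANTI-Luc luminescence for IRF. Each signal was turned into fold change against the mean agonist-only control on the same plate, and two replicate plates were averaged with propagated errors.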

[2] = system: RAW-Dual (murine macrophage reporter line); test: IRF reporter (Lucia luciferase) activity fold change vs agonist alone; higher = enhanced IRF activity
Outline: as §1

[3] = system: RAW-Dual (murine macrophage reporter line); test: viability score (confluency relative to resting cells, overnight) (fraction); higher = more viable, active = viable (0.7 or more)
Outline: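 Overnight exposure to 10 μM final compound was carried out on RAW-Dual macrophages in 384-well plates. IncuCyte software generated two confluency masks over all wells imaged with IncuCyte. The viability score gives confluency in relation to resting cells. A compound met the cutoff if each mask exceeded 70% of resting cells.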

[4] = agonist: CpG ODN 1826 0.5 ug/mL

Structure (SMILES)	NF-kB reporter [1, 4]	NF-kB reporter ([1]; agonist: LPS 0.1 ug/mL)	NF-kB reporter ([1]; agonist: MPLA […])	IRF reporter ([2]; agonist: 3'3'-cGAMP 10 ug/mL)	IRF reporter ([2]; agonist: LPS 0.1 ug/mL)	IRF reporter ([2]; agonist: MPLA […])	viability score [3]
CS(=O)(=O)N(CC(=O)Nc1ccccc1Cl)c1ccc(Cl)c(C(F)(F)F)c1	0.753 ± 0.067	1.08 ± 0.062	0.874 ± 0.052	1.52 ± 0.11	1.35 ± 0.14	1.25 ± 0.2	0.961 (active)
O=C(O)CCC(=O)c1ccc(-c2ccccc2)cc1	0.806 ± 0.11	0.842 ± 0.1	0.87 ± 0.07	0.931 ± 0.049	0.984 ± 0.087	0.999 ± 0.078	0.986 (active)
O=C1C2C3C=CC(C4CC34)C2C(=O)N1N=Cc1ccc(-c2ccc(Cl)cc2)o1 (configuration not stated)	1.01 ± 0.14	1.04 ± 0.074	0.924 ± 0.068	0.968 ± 0.034	1.56 ± 0.26	1.15 ± 0.1	1.01 (active)
COC(CNS(=O)(=O)c1ccccc1Cl)c1cccc(F)c1 (configuration not stated)	1.21 ± 0.074	1.04 ± 0.078	1.08 ± 0.038	0.849 ± 0.045	1.03 ± 0.055	0.736 ± 0.12	0.995 (active)
O=C1Nc2ccc(Cl)cc2[C@@](C#CC2CC2)(C(F)(F)F)O1	0.352 ± 0.029	0.486 ± 0.024	0.631 ± 0.02	0.964 ± 0.056	0.715 ± 0.092	1.47 ± 0.2	0.114 (inactive)
OC1C=C2CCN3Cc4cc5c(cc4C(C1O)C23)OCO5 (configuration not stated)	1.1 ± 0.099	0.352 ± 0.029	1.35 ± 0.14	0.678 ± 0.062	0.751 ± 0.072	1.04 ± 0.19	0.71 (active)
N#CC1=C(NC(=S)NC(=O)c2ccccc2)c2ccccc2CC12CCCCC2	0.818 ± 0.096	0.577 ± 0.12	1.08 ± 0.085	1.76 ± 0.18	1.41 ± 0.098	1.73 ± 0.18	0.877 (active)
CN1c2ccccc2-c2ccccc2C12C=Cc1cc([N+](=O)[O-])ccc1O2 (configuration not stated)	0.385 ± 0.021	0.916 ± 0.1	0.879 ± 0.07	1.09 ± 0.07	1.27 ± 0.2	1.1 ± 0.12	0.999 (active)
CCN(CC)CCNC(=O)c1c(C)[nH]c(/C=C2\C(=O)Nc3ccc(F)cc32)c1C.O=C(O)C[C@H](O)C(=O)O	0.186 ± 0.011	0.791 ± 0.11	0.636 ± 0.061	0.0261 ± 0.0039	0.048 ± 0.0053	0.0544 ± 0.016	0.117 (inactive)
CCCS(=O)c1ccc2nc(NC(=O)OC)[nH]c2c1 (configuration not stated)	1.04 ± 0.15	0.998 ± 0.1	1.05 ± 0.037	0.971 ± 0.058	0.927 ± 0.037	0.917 ± 0.11	0.998 (active)
COc1ccccc1N1CCN(CC(O)COc2cccc3ccccc23)CC1 (configuration not stated)	0.878 ± 0.22	1.21 ± 0.2	0.711 ± 0.04	0.719 ± 0.026	1.6 ± 0.14	1.35 ± 0.13	0.967 (active)
COc1ccc(C=NNc2nc(Nc3ccc(C)cc3Br)nc(N3CCOCC3)n2)c(OC)c1	0.238 ± 0.024	1.13 ± 0.13	1.84 ± 0.18	0.649 ± 0.067	1.67 ± 0.23	2.01 ± 0.27	1.05 (active)
O=S(=O)(c1ccc(-n2cccn2)cc1)N1CC(n2cc(C3CC3)nn2)C1	1.01 ± 0.068	1.11 ± 0.1	0.939 ± 0.066	0.966 ± 0.076	1.21 ± 0.077	0.999 ± 0.085	0.993 (active)
COc1cc2nc(N3CCN(C(=O)c4ccco4)CC3)nc(N)c2cc1OC.Cl	0.888 ± 0.21	1.12 ± 0.056	0.953 ± 0.079	0.9 ± 0.032	1.22 ± 0.14	1.33 ± 0.2	1 (active)
O=c1sn(-c2cccc3ccccc23)c(=O)n1Cc1ccccc1	0.647 ± 0.1	0.501 ± 0.15	0.653 ± 0.044	0.473 ± 0.016	0.441 ± 0.14	0.81 ± 0.12	0.181 (inactive)
CCOc1ccccc1O[C@H](c1ccccc1)[C@H]1CNCCO1.CS(=O)(=O)O	0.873 ± 0.095	0.979 ± 0.061	1.03 ± 0.055	0.82 ± 0.045	0.905 ± 0.15	0.897 ± 0.074	0.99 (active)
CCN1C(=O)C(=Cc2cc(Br)ccc2OCCOc2ccccc2Cl)SC1=S	0.714 ± 0.064	0.899 ± 0.11	1.1 ± 0.096	0.982 ± 0.057	1.14 ± 0.086	1.18 ± 0.12	1.02 (active)
CNc1ccc([N+](=O)[O-])cc1-n1cnc(-c2ccc([N+](=O)[O-])cc2)c1	0.853 ± 0.068	0.807 ± 0.038	1.37 ± 0.12	1.02 ± 0.046	1.41 ± 0.082	1.58 ± 0.15	1.02 (active)
CC1(C)CC(=O)C2=C(C1)OC(N)=C(C#N)C21CCCCC1	1.01 ± 0.18	0.866 ± 0.07	0.895 ± 0.14	0.867 ± 0.024	1.13 ± 0.15	1.18 ± 0.14	1 (active)
CCOC(=O)c1cc(-c2ccccc2)sc1NC(=O)C(C)(C)C	0.798 ± 0.068	0.907 ± 0.055	1.2 ± 0.17	0.945 ± 0.055	1.3 ± 0.093	1.44 ± 0.17	1.02 (active)
CCOC(=O)C(CCc1ccccc1)NC1CCc2ccccc2N(CC(=O)O)C1=O.Cl (configuration not stated)	1.13 ± 0.28	1.04 ± 0.072	1.05 ± 0.079	0.967 ± 0.04	1.24 ± 0.15	1.33 ± 0.21	1 (active)
CN(CC(=O)O)c1nc2ccc(OC(F)(F)F)cc2s1	0.821 ± 0.15	1.03 ± 0.13	0.736 ± 0.064	0.892 ± 0.048	0.941 ± 0.17	0.952 ± 0.14	1.01 (active)
CCn1nnc2c(NCCc3c[nH]c4ccccc34)ncnc21	0.961 ± 0.042	1.09 ± 0.1	1.09 ± 0.058	0.768 ± 0.043	1.05 ± 0.15	1.11 ± 0.32	0.958 (active)
CC(Oc1cccc(Cl)c1)C(=O)NCc1ccncc1 (configuration not stated)	0.955 ± 0.098	1.09 ± 0.071	1.07 ± 0.091	0.985 ± 0.057	1.24 ± 0.13	0.988 ± 0.11	1.02 (active)
O=[N+]([O-])c1ccccc1S(=O)(=O)N1CCCC1	0.974 ± 0.11	1.06 ± 0.065	0.907 ± 0.055	0.921 ± 0.042	1.34 ± 0.087	1.23 ± 0.25	1.01 (active)
Cc1[nH]c(/C=C2\C(=O)Nc3ccccc32)c(C)c1CCC(=O)O	0.716 ± 0.18	0.853 ± 0.11	0.812 ± 0.048	0.618 ± 0.021	0.956 ± 0.24	0.98 ± 0.18	0.993 (active)
